Measurements taken from PubChem BioAssay (NCATS).
Where “and” joins values, the source holds several entries; their conditions need not be identical. Equal entries are not always repeated. Inconclusive results are not listed. Calls of active or inactive are those of the source. Unless noted, the call rests on the fitted dose curve; in most records, active means well fitted curve in the direction sought with a large enough effect; inconclusive means small, poorly fitted or top-dose-only effect, or another doubt; inactive means no such curve, though single readings can be large; an effect the other way counts as inactive or inconclusive.

Legend:
[1] = Validation of Assay for Modulators of Lamin A Splicing (AID 1459; active means well fitted curve in the direction sought with a large enough effect in the signal ratio; the % refers to the signal ratio;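 further: cells exposed to compound for two days before reading; 0% is about no effect; ratio rise marks activators and ratio drop marks inhibitors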)
How it was run: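 S3 HeLa stably expressing lamin A-EGFP splicing minigene and DsRed2, 600 cells/well in Opti-MEM with 2% FBS, treated 48 h at 37C; laser-scanning cytometry gives GFP/RFP total intensity ratio; ancitabine positive control, 0.5% DMSO vehicle.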

[2] = qHTS Assay for Lipid Storage Modulators (AID 1519; calls by dose curve; on activity change, negative = inhibition: on the % scale 0 is the no-effect control and ±100 the full control effect); settings: Drosophila S3 cells, BODIPY lipid droplet/cell ratio, laser cytometry, cells loaded with oleic acid; for activity change, negative = inhibition: at 57.5 µM (top of the series)
How it was run: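 Cells seeded at 5,000 per well were treated with compounds over a concentration series and loaded with oleic acid (400 uM, as added). Lipid droplet fluorescence (488 nm excitation, 500-530 nm channel) was read by laser-scanning cytometry and normalized to 20 uM Triacsin C.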

[3] = target: DNA repair nuclease/redox regulator APEX1 (Homo sapiens) (UniProt P27695); experiment: qHTS Validation Assay for Inhibitors of the Human Apurinic/apyrimidinic Endonuclease 1 (APE1) (AID 1705;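 further: TAMRA fluorescence gain over two minutes as APE1 cuts a quenched THF abasic duplex; on the % scale 0 is the no-effect control and ±100 the full control effect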)
Chain of DNA repair nuclease/redox regulator APEX1 (Homo sapiens) (P27695 whole entry, looked up): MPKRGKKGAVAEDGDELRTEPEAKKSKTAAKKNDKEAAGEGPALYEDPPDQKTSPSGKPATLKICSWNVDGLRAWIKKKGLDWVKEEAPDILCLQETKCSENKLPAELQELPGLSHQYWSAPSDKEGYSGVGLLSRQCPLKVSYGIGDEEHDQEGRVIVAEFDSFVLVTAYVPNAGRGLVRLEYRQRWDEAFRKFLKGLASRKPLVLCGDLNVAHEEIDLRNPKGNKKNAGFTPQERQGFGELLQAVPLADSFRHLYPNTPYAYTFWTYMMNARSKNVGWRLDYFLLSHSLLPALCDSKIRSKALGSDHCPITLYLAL
How it was run: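 Fluorogenic double-stranded THF abasic-site substrate (5'-TAMRA/3'-BHQ-2), 50 nM final. Enzyme preincubated with compound 15 min at room temperature, then substrate added. Kinetic fluorescence (ex 525/em 598 nm) read three times at 60 s intervals; activity taken as third-minus-first read difference.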

[4] = Counterscreen for APE1 Inhibitors: Fluorescent Dye Displacement Validation Assay (AID 1707);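 further: plate controls were ThO with dsDNA and no compound for no effect and ThO without dsDNA for full effect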
How it was run: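 Compounds are scored by their ability to displace Thiazole Orange (250 nM) from a 50 nM TAMRA-tagged duplex bearing a tetrahydrofuran abasic site. Buffer is 50 mM Tris-HCl pH7.5, 50mM NaCl, 2 mM MgCl2, 0.01% Tween-20.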

[5] = target: Endonuclease 4 (Escherichia coli (strain K12)) (UniProt P0A6C1); experiment: Counterscreen for APE1 Inhibitors: qHTS Validation Assay for Inhibitors of Endonuclease IV (AID 1708); further: on the % scale 0 is the no-effect control and ±100 the full control effect
How it was run: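 Concentration-response counterscreen run identically to the APE1 assay: 15 min room-temperature preincubation of 2 nM enzyme with compound, reaction started with 50 nM quenched abasic DNA, progress taken from kinetic fluorescence.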

[6] = qHTS for differential inhibitors of proliferation of Plasmodium falciparum line 3D7 (AID 1876);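 further: parasite growth measured after three days of culture; 0% = vehicle wells and -100% = reference inhibitor wells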
[7] = qHTS for differential inhibitors of proliferation of Plasmodium falciparum line D10 (AID 1877);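 further: parasites grown with compound for 72 h before DNA staining; plate controls were vehicle wells for no effect and reference inhibitor wells for full effect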
[8] = qHTS for differential inhibitors of proliferation of Plasmodium falciparum line Dd2 (AID 1882); settings: Potency: Plasmodium falciparum Dd2 proliferation inhibition;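 further: plate controls were DMSO vehicle for no effect and 0.29 µM artemisinin for full effect; nearly all actives have a fitted effect of over 65% in size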
How it was run: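 Dd2-infected erythrocytes (0.3% parasitemia, 2.5% hematocrit final) incubated with compound 72 h at 37 C, 5% CO2; lysed with saponin/Triton buffer containing SYBR Green I, incubated overnight in the dark, then read by fluorescence (485/535 nm). Normalized to 0.29 uM artemisinin and DMSO.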

[9] = qHTS for differential inhibitors of proliferation of Plasmodium falciparum line HB3 (AID 1886); settings: Potency: Plasmodium falciparum HB3 proliferation inhibition;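 further: parasites grown with compound for 72 h before SYBR Green readout; plate controls were vehicle for no effect and reference inhibitor for full effect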
[10] = target: Ferritin light chain (Equus caballus) (UniProt P02791); experiment: qHTS Validation Assay for Identification of Novel General Anesthetics (AID 2323); further: on the % scale 0 is the no-effect control and ±100 the full control effect
Chain of Ferritin light chain (Equus caballus) (P02791 2-175 limits assumed): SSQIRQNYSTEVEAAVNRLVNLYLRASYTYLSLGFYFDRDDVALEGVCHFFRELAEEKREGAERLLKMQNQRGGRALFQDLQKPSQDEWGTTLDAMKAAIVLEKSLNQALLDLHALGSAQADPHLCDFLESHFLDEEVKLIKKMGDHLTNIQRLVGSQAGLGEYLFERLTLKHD
How it was run: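 Horse-spleen apoferritin (10 uM) in PBS with 50% saturated 1-aminoanthracene; compounds pin-transferred, 10 min at room temperature. Fluorescence read at 380/535 nm, normalized to free 1-AMA and 1-AMA/apoferritin values; four-parameter Hill fit.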

[11] = Validation screen for small molecules that induce DNA re-replication in MCF 10A normal breast cells (AID 463097); further: 0% is about no effect; nearly all actives have a fitted effect of over 60% in size
How it was run: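 MCF 10A cells exposed to compound 48 hr at 37 C, 5% CO2, then Hoechst-stained 40 min. Laser-scanning imaging of nuclear DNA content (405 nm ex, 500-530 nm em); re-replication scored as rise in nuclei with elevated fluorescence intensity.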

[12] = Quantitative high throughput screen for delayed death inhibitors of the malarial parasite plastid, 96 hour incubation (AID 488745); further: on the % scale 0 is the no-effect control and ±100 the full control effect; nearly all actives have a fitted effect of over 70% in size
How it was run: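 Luciferase-expressing P. falciparum in erythrocytes (2% hematocrit, 0.1% parasitemia) incubated with compound for 96 h at 37 C, 5% CO2, in RPMI 1640 with 0.5% Albumax. Growth inhibition read as decreased luminescence.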

[13] = Quantitative high throughput screen for delayed death inhibitors of the malarial parasite plastid, 48 hour incubation (AID 488752); further: on the % scale 0 is the no-effect control and ±100 the full control effect; nearly all actives have a fitted effect of over 65% in size
How it was run: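 Erythrocytes infected with firefly luciferase-expressing P. falciparum (2% hematocrit, 0.1% parasitemia) cultured with compound for 48 h at 37 C, 5% CO2, in RPMI 1640/0.5% Albumax. Growth inhibition read as loss of luminescence.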

[14] = target: M-phase phosphoprotein 8 (Homo sapiens) (UniProt Q99549); experiment: qHTS Validation Assay for Inhibitors for MPP8 Chromodomain Interactions with Methylated Histone Tails (AID 488949); further: top concentration of the series differs between compounds; on the % scale 0 is the no-effect control and ±100 the full control effect; nearly all actives have a fitted effect of over 55% in size
Chain of M-phase phosphoprotein 8 (Homo sapiens) (Q99549 whole entry, looked up): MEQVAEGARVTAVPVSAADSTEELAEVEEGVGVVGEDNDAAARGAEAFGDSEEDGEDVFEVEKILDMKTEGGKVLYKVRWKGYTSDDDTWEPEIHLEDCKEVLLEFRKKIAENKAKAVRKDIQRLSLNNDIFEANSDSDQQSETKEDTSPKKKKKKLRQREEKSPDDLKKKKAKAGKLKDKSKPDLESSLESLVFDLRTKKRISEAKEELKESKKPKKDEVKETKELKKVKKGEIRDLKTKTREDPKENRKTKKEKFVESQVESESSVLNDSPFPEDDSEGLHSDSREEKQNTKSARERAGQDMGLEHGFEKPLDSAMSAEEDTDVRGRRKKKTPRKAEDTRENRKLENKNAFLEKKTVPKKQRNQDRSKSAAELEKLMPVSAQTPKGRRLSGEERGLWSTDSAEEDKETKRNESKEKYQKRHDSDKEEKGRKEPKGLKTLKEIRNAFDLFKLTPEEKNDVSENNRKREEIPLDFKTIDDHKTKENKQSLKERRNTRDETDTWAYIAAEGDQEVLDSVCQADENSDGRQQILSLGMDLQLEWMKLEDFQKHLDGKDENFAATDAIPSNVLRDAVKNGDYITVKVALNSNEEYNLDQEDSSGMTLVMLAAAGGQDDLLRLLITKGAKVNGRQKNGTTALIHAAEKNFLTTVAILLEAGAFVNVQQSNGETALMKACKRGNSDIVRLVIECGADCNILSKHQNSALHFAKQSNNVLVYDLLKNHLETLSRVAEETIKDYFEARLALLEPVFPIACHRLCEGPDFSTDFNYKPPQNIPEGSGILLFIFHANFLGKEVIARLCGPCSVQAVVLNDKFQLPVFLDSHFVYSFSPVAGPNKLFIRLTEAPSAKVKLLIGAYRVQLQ
How it was run: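 MPP8 (50 nM) was pre-bound to 50 nM biotinylated H3(1-18)K9me3 peptide in PBS pH 7.4 with 0.01% Tween-20. Compounds were then added for 30 min at room temperature, and complex disruption was read by AlphaScreen with streptavidin donor and nickel-chelate acceptor beads.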

[15] = target: Transient receptor potential cation channel subfamily V member 1 (Homo sapiens) (UniProt Q8NER1); experiment: HTS Assay for Compounds that Act as Enhancers of the Vanilloid Receptor 1 (AID 488979); further: 0% is about no effect
Chain of Transient receptor potential cation channel subfamily V member 1 (Homo sapiens) (Q8NER1 whole entry, looked up): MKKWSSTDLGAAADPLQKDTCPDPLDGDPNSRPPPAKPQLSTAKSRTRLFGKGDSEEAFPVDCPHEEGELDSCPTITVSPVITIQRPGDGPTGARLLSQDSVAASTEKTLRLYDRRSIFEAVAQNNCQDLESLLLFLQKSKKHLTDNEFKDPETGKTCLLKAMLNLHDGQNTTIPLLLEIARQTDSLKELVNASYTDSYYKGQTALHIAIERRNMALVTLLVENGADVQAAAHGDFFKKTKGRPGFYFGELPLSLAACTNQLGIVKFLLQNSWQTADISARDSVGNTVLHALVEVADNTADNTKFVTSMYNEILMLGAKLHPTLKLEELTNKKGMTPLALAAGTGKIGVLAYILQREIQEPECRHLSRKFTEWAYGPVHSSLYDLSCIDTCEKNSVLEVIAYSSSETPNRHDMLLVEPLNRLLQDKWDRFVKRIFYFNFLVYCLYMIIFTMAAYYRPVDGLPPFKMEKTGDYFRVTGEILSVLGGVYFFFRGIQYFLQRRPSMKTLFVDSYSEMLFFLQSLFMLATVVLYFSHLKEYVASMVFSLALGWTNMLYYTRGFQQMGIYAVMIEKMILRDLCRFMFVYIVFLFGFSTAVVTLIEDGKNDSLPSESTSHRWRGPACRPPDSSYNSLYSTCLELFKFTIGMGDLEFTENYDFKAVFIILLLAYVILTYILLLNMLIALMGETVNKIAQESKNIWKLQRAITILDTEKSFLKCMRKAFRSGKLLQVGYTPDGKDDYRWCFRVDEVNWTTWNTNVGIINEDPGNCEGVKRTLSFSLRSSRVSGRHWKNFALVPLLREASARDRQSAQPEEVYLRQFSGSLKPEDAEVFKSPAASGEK
How it was run: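 TRPV1-expressing cells loaded with Fluo-8 calcium dye; compounds added and calcium influx read kinetically for 3 min (agonist phase), then capsaicin at EC20 added and read 2 min more for enhancement. Fluorescence ex 480/em 520 nm.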

[16] = target: Thyrotropin receptor (Homo sapiens) (UniProt P16473); experiment: qHTS Assay for Antagonists of the Thyroid Stimulating Hormone Receptor (AID 488980); further: 0% is about no effect
Chain of Thyrotropin receptor (Homo sapiens) (P16473 whole entry, looked up): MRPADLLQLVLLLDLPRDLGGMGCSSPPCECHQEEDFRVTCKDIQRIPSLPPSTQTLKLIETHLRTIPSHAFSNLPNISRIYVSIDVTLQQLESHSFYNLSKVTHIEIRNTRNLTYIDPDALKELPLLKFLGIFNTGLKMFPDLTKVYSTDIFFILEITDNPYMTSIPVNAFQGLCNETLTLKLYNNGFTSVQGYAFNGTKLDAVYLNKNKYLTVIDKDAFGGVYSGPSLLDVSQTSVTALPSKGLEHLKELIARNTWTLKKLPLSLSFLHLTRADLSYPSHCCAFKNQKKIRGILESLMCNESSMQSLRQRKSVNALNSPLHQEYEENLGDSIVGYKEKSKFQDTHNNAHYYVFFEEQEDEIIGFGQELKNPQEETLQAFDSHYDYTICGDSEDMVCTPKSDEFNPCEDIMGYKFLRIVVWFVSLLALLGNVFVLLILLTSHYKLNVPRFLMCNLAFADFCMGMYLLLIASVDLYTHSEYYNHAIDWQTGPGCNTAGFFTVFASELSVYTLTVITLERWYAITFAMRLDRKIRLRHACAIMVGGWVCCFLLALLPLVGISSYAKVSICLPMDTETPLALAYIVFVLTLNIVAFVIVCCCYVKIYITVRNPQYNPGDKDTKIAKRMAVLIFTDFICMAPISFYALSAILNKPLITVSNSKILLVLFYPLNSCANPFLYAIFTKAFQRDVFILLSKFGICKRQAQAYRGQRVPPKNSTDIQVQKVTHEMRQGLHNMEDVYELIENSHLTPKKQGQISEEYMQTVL
How it was run: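 TSHR-transfected HEK293 cells (2000/well) in HEPES-buffered HBSS with 70 uM RO 20-1724 were stimulated with 4 nM TSH (EC80, final) in the presence of compound. cAMP was measured by HTRF competition after lysis and 30 min at RT.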

[17] = target: Thyrotropin-releasing hormone receptor (Homo sapiens) (UniProt P34981); experiment: qHTS for Small Molecule Agonists and Allosteric Enhancers of Human TRH Receptor: Validation Screen for Agonists (AID 493127;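 active means calcium activation more than 3 SD above the typical response in the agonist read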; further: 0% is about no effect); settings: TRH receptor agonist cell assay; at 2 µM; stronger effect = higher value
Chain of Thyrotropin-releasing hormone receptor (Homo sapiens) (P34981 whole entry, looked up): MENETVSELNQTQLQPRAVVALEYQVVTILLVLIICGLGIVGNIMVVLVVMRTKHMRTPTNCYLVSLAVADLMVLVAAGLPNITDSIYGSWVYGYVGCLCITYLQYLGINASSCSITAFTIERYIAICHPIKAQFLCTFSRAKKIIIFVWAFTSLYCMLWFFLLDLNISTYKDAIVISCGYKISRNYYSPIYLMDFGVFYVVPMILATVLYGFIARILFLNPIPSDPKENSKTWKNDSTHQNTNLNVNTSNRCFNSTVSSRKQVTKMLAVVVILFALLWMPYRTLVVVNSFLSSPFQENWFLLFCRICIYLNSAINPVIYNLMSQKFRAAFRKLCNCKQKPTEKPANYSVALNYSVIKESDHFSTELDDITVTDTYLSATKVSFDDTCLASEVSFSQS
How it was run: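 TRHR cells loaded with fluo-8 calcium dye; FDSS kinetic fluorescence (Ex 480/Em 530) read at 1 s/cycle after 23 nL compound addition. Agonist-mode calcium response recorded before the 10 nM TRH (EC20) addition.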

[18] = target: Galactokinase (Homo sapiens) (UniProt P51570); experiment: qHTS Validation Assay for Inhibitors of Human Galactokinase (GALK) (AID 493189); further: 0% is about no effect
Chain of Galactokinase (Homo sapiens) (P51570 whole entry, looked up): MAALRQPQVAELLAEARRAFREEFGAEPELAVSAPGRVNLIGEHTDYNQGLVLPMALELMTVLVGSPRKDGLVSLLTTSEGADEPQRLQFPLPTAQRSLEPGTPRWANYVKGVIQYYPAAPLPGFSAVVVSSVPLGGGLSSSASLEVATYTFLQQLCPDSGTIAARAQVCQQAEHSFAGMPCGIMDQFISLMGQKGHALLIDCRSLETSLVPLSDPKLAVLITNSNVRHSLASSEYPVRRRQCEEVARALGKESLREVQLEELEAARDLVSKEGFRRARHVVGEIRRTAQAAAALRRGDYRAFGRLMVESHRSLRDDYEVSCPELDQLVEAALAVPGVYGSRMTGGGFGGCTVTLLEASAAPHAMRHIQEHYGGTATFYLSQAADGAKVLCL
How it was run: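 GALK (5 nM) with 35 uM ATP and 100 uM galactose in HEPES pH 8.0 with MgCl2, NaCl, DTT and BSA. Reaction ran 1 h at room temperature. Residual ATP read by Kinase-Glo Plus luminescence.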

[19] = Validation screen for small molecules that induce DNA re-replication in SW480 colon adenocarcinoma cells (AID 504364); further: 0% is about no effect
How it was run: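 SW480 cells (250/well) exposed 48 h at 37 C, 5% CO2, then Hoechst-stained 40 min. Nuclear DNA content imaged by fluorescence scanning (405 nm excitation, 500-530 nm emission); re-replication scored as increased nuclei with elevated intensity.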

[20] = target: Voltage-gated inwardly rectifying potassium channel KCNH2 (Homo sapiens) (UniProt Q12809); experiment: qHTS Assay for Small Molecule Inhibitors of the Human hERG Channel Activity (AID 588834);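 further: top concentration of the series differs between compounds; on the % scale 0 is the no-effect control and ±100 the full control effect; lower thallium flux fluorescence means stronger hERG block; nearly all actives have a fitted effect of over 50% in size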
Chain of Voltage-gated inwardly rectifying potassium channel KCNH2 (Homo sapiens) (Q12809 whole entry, looked up): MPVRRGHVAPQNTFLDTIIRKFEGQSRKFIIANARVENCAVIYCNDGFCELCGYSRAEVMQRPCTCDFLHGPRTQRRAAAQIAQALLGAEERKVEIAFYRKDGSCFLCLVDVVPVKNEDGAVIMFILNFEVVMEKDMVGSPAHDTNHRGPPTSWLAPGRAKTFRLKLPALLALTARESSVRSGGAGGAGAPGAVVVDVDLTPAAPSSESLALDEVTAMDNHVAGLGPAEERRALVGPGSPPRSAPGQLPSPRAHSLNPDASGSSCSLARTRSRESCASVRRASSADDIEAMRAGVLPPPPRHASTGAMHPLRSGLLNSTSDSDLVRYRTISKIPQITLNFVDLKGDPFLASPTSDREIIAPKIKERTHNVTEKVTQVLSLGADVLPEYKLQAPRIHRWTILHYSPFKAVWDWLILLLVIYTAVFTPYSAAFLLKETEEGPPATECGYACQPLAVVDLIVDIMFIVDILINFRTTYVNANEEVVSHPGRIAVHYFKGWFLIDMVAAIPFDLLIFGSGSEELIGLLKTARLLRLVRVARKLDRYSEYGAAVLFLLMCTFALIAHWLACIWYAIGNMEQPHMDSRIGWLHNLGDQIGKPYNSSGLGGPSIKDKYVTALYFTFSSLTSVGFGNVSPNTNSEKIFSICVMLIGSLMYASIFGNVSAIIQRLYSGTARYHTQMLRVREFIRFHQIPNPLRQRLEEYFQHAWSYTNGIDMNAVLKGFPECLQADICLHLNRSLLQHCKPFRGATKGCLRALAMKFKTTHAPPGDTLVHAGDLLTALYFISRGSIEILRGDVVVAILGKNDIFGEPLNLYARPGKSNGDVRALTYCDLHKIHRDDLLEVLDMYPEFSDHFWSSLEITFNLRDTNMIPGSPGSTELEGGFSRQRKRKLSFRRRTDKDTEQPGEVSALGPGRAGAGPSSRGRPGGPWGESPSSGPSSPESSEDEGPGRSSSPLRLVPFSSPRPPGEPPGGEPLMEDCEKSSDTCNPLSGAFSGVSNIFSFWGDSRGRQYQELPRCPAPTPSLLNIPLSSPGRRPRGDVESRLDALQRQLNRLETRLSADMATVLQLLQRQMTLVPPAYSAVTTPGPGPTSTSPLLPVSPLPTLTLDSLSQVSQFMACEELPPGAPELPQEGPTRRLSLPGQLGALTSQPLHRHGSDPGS
How it was run: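 U2OS cells BacMam-transduced with hERG, 2000 cells/well, compound ~10 min at 37 °C before stimulation buffer. FluxOR thallium flux fluorescence read kinetically on FDSS; decrease indicates block; AC50 from Hill fits.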

[21] = measured here: cell count channel max response
[22] = measured here: lipid channel max response

O=C(O)CC[C@H](NC(=O)c1ccccc1C(=O)O)C(=O)O
34.2%: max response [2, 21]
31.2%: max response [2, 22]
inactive: outcome [1] | activity change, negative = inhibition [2] -0.627% | Potency [3] | Potency [4] | outcome [5] | Potency [6] | Potency [7] | Potency [8] | Potency [9] | outcome [10] | outcome [11] | Potency [12] | Potency [13] | Potency [14] | outcome [15] | outcome [16] | activation [17] 0.188% | outcome [18] | outcome [19] | Potency [20]

NC(=O)C1=CN(C2OC(COP(=O)(O)OP(=O)(O)OC[C@H]3O[C@@H](n4cnc5c(N)ncnc54)[C@H](OP(=O)(O)O)[C@H]3O)C(O)C2O)C=CC1 (stereo partly specified)
-24.1%: max response [2, 21]
inactive: outcome [1] | activity change, negative = inhibition [2] -2.12% | Potency [3] | Potency [4] | outcome [5] | Potency [6] | Potency [7] | Potency [8] | Potency [9] | outcome [10] | outcome [11] | Potency [12] | Potency [13] | Potency [14] | outcome [15] | outcome [16] | activation [17] -0.125% | outcome [18] | outcome [19] | Potency [20]
-21.9%: max response [2, 22]

Cc1ccccc1N1CCN(S(=O)(=O)C[C@]23CCC(CC2NC(=O)[C@@H](N)CCS(C)(=O)=O)C3(C)C)CC1 (stereo partly specified)
-10.9%: max response [2, 22]
-14.5%: max response [2, 21]
inactive: outcome [1] | activity change, negative = inhibition [2] 0.353% | Potency [3] | Potency [4] | Potency [6] | Potency [9] | outcome [10] | outcome [11] | Potency [12] | Potency [13] | outcome [15] | outcome [16] | activation [17] 1% | outcome [18] | outcome [19] | Potency [20]

CC(C)C1NC(=O)[C@H](CCCCN)NC(=O)[C@@H](Cc2c[nH]c3ccccc23)NC(=O)[C@H](Cc2ccc(O)cc2)NC(=O)[C@H](C)N(C)C(=O)[C@H](Cc2ccccc2)NC1=O (stereo partly specified)
25.5%: max response [2, 21]
23%: max response [2, 22]
inactive: outcome [1] | activity change, negative = inhibition [2] 0.502% | Potency [3] | Potency [4] | outcome [5] | Potency [6] | Potency [7] | Potency [8] | Potency [9] | outcome [11] | Potency [12] | Potency [13] | Potency [14] | outcome [15] | outcome [16] | activation [17] -0.438% | outcome [18] | outcome [19] | Potency [20]

NCCNC(=O)c1ccc(Cl)cc1
1.39% and 22.5%: max response [2, 22]
inactive: outcome [1] | activity change, negative = inhibition [2] -0.17% and -0.521% | Potency [3] | Potency [4] | outcome [5] | Potency [6] | Potency [7] | Potency [8] | Potency [9] | outcome [10] | outcome [11] | Potency [12] | Potency [13] | Potency [14] | outcome [15] | outcome [16] | activation [17] 0.625% | outcome [18] | outcome [19] | Potency [20]
0.461% and 25.8%: max response [2, 21]

CN=C(N)NCCCC(N)C(=O)O (stereo unspecified)
-19.4%: max response [2, 22]
inactive: outcome [1] | activity change, negative = inhibition [2] 0.52% | Potency [3] | Potency [4] | outcome [5] | Potency [6] | Potency [7] | Potency [8] | Potency [9] | outcome [10] | outcome [11] | Potency [12] | Potency [13] | Potency [14] | outcome [15] | outcome [16] | activation [17] 0.812% | outcome [18] | outcome [19]
-20%: max response [2, 21]
